Assay [1] is described as follows: chitosan synthesis blockers in C. neoformans – flow cytometry, Cibacron Brilliant Red staining (AID 1347148; call rule not given here;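 note: compound exposure lasted three days at 37 degrees C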). Particulars: Cryptococcus neoformans chitosan, stronger effect = lower value; at 10 µM unless noted. For orientation: A flow cytometer gives signals particle by particle.
Assay [2] is described as follows: signal quenchers or enhancers, Cy5 substrate/SSB – biochemical, NIH Clinical Collection, E. coli SSB, artefact control for HCV NS3 helicase inhibitor project (AID 743268; call rule not given here). Particulars: Cy5-oligo bound E. coli SSB, fluorescence interference.
Assay [3] deals with Hepatitis C virus NS3 helicase. Briefly: blockers of NS3h binding to DNA – biochemical, fluorescence polarization, NIH Clinical Collection, primary screen (AID 743270; call rule not given here). Particulars: NS3 helicase binding to Cy5-dT15 DNA, stronger effect = higher value, concentration not given here.
Assay [4] deals with Single-stranded DNA-binding protein (Escherichia coli (strain K12)) (UniProt P0AGE0). As to the kind of experiment: SSB-ssDNA binding inhibitors – biochemical, fluorescence polarization, NIH Clinical Collection, counter-screen for HCV NS3 helicase inhibitor project (AID 743271; in the data active = inhibition above about 28%). Particulars: E. coli SSB-DNA binding, stronger effect = higher value, concentration not given here. For orientation: Fluorescence polarisation rises when a labelled molecule tumbles more slowly, as on binding a larger partner.

Assay [5] can be described thus: compounds distorting NS3 helicase fluorescence signal – biochemical, NIH Clinical Collection, artefact control for HCV NS3 helicase inhibitor project (AID 743272; call rule not given here;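 note: HCV NS3 helicase with a Cy5 labelled single stranded DNA probe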). Particulars: fluorescence interference counterscreen, HCV NS3 helicase assay; stronger effect = lower value. For orientation: The purpose of a counterscreen is to sort out artefacts and off-target activity.
Assay [6] in a line: growth inhibition, single agents and combos, LFS_MB_1R, cell-based, cisplatin or BGB combos, synergistic combos for chromothripsis tumors (AID 1671452).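 Note: cells exposed for 96 hours before readout.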 Particulars: LFS_MB_1R medulloblastoma cells, stronger effect = higher value.
Assay [7] in a line: growth inhibition, single agents and combos, CRL2098, cell-based, BGB or cisplatin IC20 combos, synergistic combos for chromothripsis tumors (AID 1671454).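 Note: cells exposed for 96 h before readout; 0% = vehicle DMSO and 100% = killing by high DMSO.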 Particulars: CRL2098 osteosarcoma cells, drug combinations, stronger effect = higher value.
A short description of assay [8]: growth inhibition, single agents and combos, HD-MB03, cell-based, BGB or cisplatin IC20 combos, synergistic combos for chromothripsis tumors (AID 1671455; in the data active = inhibition above about 83%;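 note: 0% = vehicle DMSO and 100% = high DMSO as cytotoxic control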). Particulars: HD-MB03 medulloblastoma cells, stronger effect = higher value.
The nature of assay [9]: growth inhibition, single agents and combos, UWB1.289, cell-based, BGB or cisplatin combos, synergistic combos for chromothripsis tumors (AID 1671456).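 Note: cells exposed to compound for four days; 0% = vehicle DMSO and 100% = killing by high DMSO.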 Particulars: UWB1.289 ovarian carcinoma cells, stronger effect = higher value.
A short description of assay [10]: growth inhibition, single agents and combos, LFS_MB_2R, cell-based, cisplatin combos, synergistic combos for chromothripsis tumors (AID 1671457).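 Note: cells exposed to compound for four days before readout.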 Particulars: LFS_MB_2R medulloblastoma cells, stronger effect = higher value.
Assay [11] is described as follows: UWB1.289_BRCA1 ovarian cancer growth, cell-based, BGB or cisplatin combinations (AID 1671459). Particulars: UWB1.289 BRCA1 ovarian carcinoma, drug combinations, stronger effect = higher value.
Assay [12] can be described thus: drug combination toxicity in non-malignant astrocytes – cell-based, BGB or cisplatin IC20 combos, cytotoxicity control for chromothriptic childhood tumor combination screen (AID 1671460).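 Note: cells exposed to compounds for 96 hours before viability readout; 0% = vehicle and 100% = killing control.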 Particulars: Human astrocytes, viability inhibition, drug combinations, at 0.5 µM, stronger effect = higher value.
A short description of assay [13]: RCMB18 cell growth, single agent and combined, cisplatin and BGB IC40 combos (AID 1671462).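 Note: cells exposed to compound for four days.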 Particulars: RCMB18 medulloblastoma cells, stronger effect = higher value.
The nature of assay [14]: CRL1545 cell growth, single agent and combined, cisplatin and BGB IC20 combos (AID 1671464).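 Note: cells exposed to compound for 96 hours before readout; 0% = vehicle DMSO and 100% = high DMSO killing control.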 Particulars: CRL1545 osteosarcoma cells, stronger effect = higher value.
Assay [15] relates to Aerobactin synthetase IucA (Klebsiella pneumoniae hvKP1). Briefly: IucA enzyme inhibition, primary screen, biochemical, Spectrum library (AID 1346200; call rule not given here;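 note: 100% = wells without compound and 0% = wells lacking enzyme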). Particulars: malachite green pyrophosphate, A620, at 8 µM, stronger effect = lower value.
A short description of assay [16]: blockers of polyQ-driven CASP3 activation – cell-based (AID 1583). Particulars: polyglutamine-induced caspase-3 activation, cell assay; stronger effect = higher value;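 tested at 10 µM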.
The nature of assay [17]: yeast 75Q aggregation reduction – 75Q-TubU reporter (AID 1593). Particulars: Yeast 75Q polyglutamine aggregation reporter.
Assay [18] in a line: restoration of touch response, mutant HTT neurons – whole organism, C. elegans mechanosensory neurons, N-terminal huntingtin (AID 1599). Particulars: C. elegans polyQ-huntingtin mechanosensory neurons, stronger effect = higher value.
The nature of assay [19]: blockers of cytochrome c efflux from mitochondria – biochemical, purified mitochondria (AID 1603).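 Note: mouse liver mitochondria challenged with calcium chloride; signal normalized to the plate average as 100%.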 Particulars: stronger effect = lower value.
Assay [20] in a line: polyglutamine aggregate formation blockers (AID 1604). Particulars: polyglutamine-induced protein aggregation inhibition assay; stronger effect = higher value; tested at 2.5 µM.
The mark [21] stands for this setting: measured here: combination with cisplatin, at 0.5 µM.
The mark [22] stands for this setting: measured here: combination with cisplatin, at 5 µM.

For some of these results: Potency and affinity values are given separately. The source made the active and inactive calls. Cut-off read from the data, not from the text of the source, unless noted: active = inhibition above about 80%; inactive = the rest.

For `CCCCC/C=C\C/C=C\C/C=C\C/C=C\CCCC(=O)NCC(=O)O`, the fold fluorescence in [1] was 3.73 (inactive).

In the case of `c1ccc(C2CC2)c(OCC2=NCCN2)c1`, the fold fluorescence in assay [1] was 4.38 [at 231.2 µM] (inactive).

By inhibition is commonly meant the change of the read-out against control, counted positive when it falls. As to `C[C@]12CC[C@H](O)CC1=CC[C@@H]1[C@@H]2CC[C@]2(C)C(=O)CC[C@@H]12`, the results for the fluorescence ratio in assay [2] and in [5] were 0.94 (inactive) and 0.97 (inactive), respectively. In addition, the inhibition is 0.66% (inactive) in assay [3] and -2.76% (inactive) in assay [4].

As for `Cn1c(CCCC(=O)O)nc2cc(N(CCCl)CCCl)ccc21`, the inhibition in assay [6] (at 0.5 µM) was -36.7% (inactive); in assay [6] (measured here: combination with BGB IC40, at 0.05 µM) it was -23.8%; in [6] (setting [21]), -14.3%; in assay [6] (setting [22]), -23.5%; in assay [7] (at 0.5 µM), -98.8% (inactive); in assay [7] (measured here: combination with BGB at IC20, at 0.5 µM) it was -103%. In addition, the inhibition was -129% in assay [7] (measured here: combination with cisplatin at IC20, at 0.5 µM); -13.4% (inactive) in assay [8] (at 0.5 µM); -11.1% in assay [8] (measured here: combo with BGB at IC20, at 0.5 µM); -20.4% in assay [8] (measured here: combo with cisplatin at IC20, at 0.5 µM); -2.34% (inactive) in assay [9] (at 0.5 µM); -13.2% in assay [9] (measured here: inhibition with BGB combination, at 0.05 µM). The inhibition was -10.4% in [9] (measured here: inhibition with cisplatin combination, at 0.05 µM); -14.6% (inactive) in assay [10] (at 0.5 µM); -2.61% in [10] (setting [21]); -14.7% in [10] (setting [22]); -2.78% in assay [11] (BGB combination, concentration series, at 5 µM); -6.91% (inactive) in assay [11] (at 0.5 µM). Besides, the inhibition in assay [11] (cisplatin combination, concentration series, at 5 µM) was -6.97%; in [12], -9.57% (inactive); in assay [12] (measured here: combo with BGB IC20) it was -2.95%; in assay [12] (measured here: combo with cisplatin IC20), -20%; in [13] (at 0.5 µM), -2.17% (inactive); in [13] (cisplatin combo, at 5 µM), -2.69%. Further, the inhibition in assay [13] (measured here: BGB IC40 combination, at 0.05 µM) is 14.5%; in assay [13] (setting [21]) it was 15.5%; in assay [13] (single agent, at 5 µM) it was -39.8%; in [14] (at 0.5 µM), -50.3% (inactive); in assay [14] (measured here: with BGB IC20 combination, at 0.5 µM) it was -68.1%; in assay [14] (measured here: with cisplatin IC20 combination, at 0.5 µM), -41.4%. The inhibition in assay [14] (single agent, at 0.05 µM) was 2.56%; in assay [14] (single agent, at 5 µM), -15.4%.

For the compound `O=C(NC(=O)c1c(F)cccc1F)Nc1cc(Cl)c(OC(F)(F)C(F)C(F)(F)F)cc1Cl` (stereo unspecified), the activity remaining in [15] was 94.5% (inactive).

As to `CN(C)C(=S)SSC(=S)N(C)C`, in assay [16], the inhibition amounted to 37.5%. This compound also returned a score in assay [17] of 0.02. The rescue above control in [18] amounted to 2.19. The cytochrome c release ratio in [19] was determined as 3.47. The inhibition of aggregation in assay [20] is -16.7%. For the same compound, in assay [15], the activity remaining is 97.7% (inactive).

In the case of `COP(=S)(OC)Oc1ccc(Sc2ccc(OP(=S)(OC)OC)cc2)cc1`, the activity remaining in [15] was 118% (inactive).

For the origin of these results see PubChem BioAssay.
